From article PMC7826789 (International Journal of Molecular Sciences, 2021)

Columns and labels:
Details in all cases: Compound Concentration (nM):1000
AAK1 = system: AAK1
[1] = system: ABL1(E255K)-phosphorylated
[2] = system: ABL1(F317I)-nonphosphorylated
[3] = system: ABL1(F317I)-phosphorylated
[4] = system: ABL1(F317L)-nonphosphorylated
[5] = system: ABL1(F317L)-phosphorylated
[6] = system: ABL1(H396P)-nonphosphorylated
[7] = system: ABL1(H396P)-phosphorylated
[8] = system: ABL1(M351T)-phosphorylated
[9] = system: ABL1(Q252H)-nonphosphorylated
[10] = system: ABL1(Q252H)-phosphorylated
[11] = system: ABL1(T315I)-nonphosphorylated
[12] = system: ABL1(T315I)-phosphorylated
[13] = system: ABL1(Y253F)-phosphorylated
ABL1-nonphosphorylated = system: ABL1-nonphosphorylated
ABL1-phosphorylated = system: ABL1-phosphorylated
ABL2 = system: ABL2
ACVR1B = system: ACVR1B
ACVR1 = system: ACVR1
ACVR2A = system: ACVR2A
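Note: KINOMEscan scanMAX binding as percent activity remaining versus control; lower means stronger binding.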

Compound | Percent Control (AAK1) [%] | Percent Control [1] [%] | Percent Control [2] [%] | Percent Control [3] [%] | Percent Control [4] [%] | Percent Control [5] [%] | Percent Control [6] [%] | Percent Control [7] [%] | Percent Control [8] [%] | Percent Control [9] [%] | Percent Control [10] [%] | Percent Control [11] [%] | Percent Control [12] [%] | Percent Control [13] [%] | Percent Control (ABL1-nonphosphorylated) [%] | Percent Control (ABL1-phosphorylated) [%] | Percent Control (ABL2) [%] | Percent Control (ACVR1B) [%] | Percent Control (ACVR1) [%] | Percent Control (ACVR2A) [%]
Cl.O=C(O[C@H]1CN[C@H](C#Cc2cc3ncnc(Nc4ccc5c(cnn5Cc5ccccc5)c4)c3s2)C1)N1CCOCC1 [GSK200398A] | 87 | 88 | 89 | 85 | 100 | 52 | 80 | 90 | 100 | 84 | 80 | 100 | 100 | 78 | 84 | 76 | 100 | 100 | 100 | 100
CCS(=O)(=O)c1ccc(OC)c(Nc2ncc(-c3cccc(F)c3)o2)c1 [GW621970X] | 100 | 6.7 | 98 | 51 | 47 | 5.4 | 1.1 | 9.3 | 6.6 | 4.5 | 4.9 | 100 | 91 | 7.1 | 20 | 9.9 | 33 | 100 | 18 | 100
COc1cc(C=NNc2ncnc3c2cnn3-c2ccccc2)ccc1O [GW513184X] | 91 | 15 | 92 | 92 | 100 | 91 | 4.7 | 26 | 25 | 8.4 | 13 | 37 | 35 | 26 | 31 | 23 | 55 | 53 | 22 | 68
CC1=C(C(=O)Nc2ccc3[nH]ncc3c2)C(c2ccc3ccccc3c2)CC(=O)N1 (stereo not drawn) [GSK270822A] | 81 | 83 | 100 | 67 | 87 | 68 | 59 | 86 | 80 | 50 | 84 | 48 | 76 | 79 | 54 | 80 | 100 | 97 | 93 | 100
O=C(Nc1n[nH]c2nc(-c3ccc(O)cc3)c(Br)cc12)C1CC1 [SB-725317] | 79 | 26 | 100 | 80 | 100 | 100 | 1.9 | 28 | 33 | 7 | 37 | 16 | 12 | 48 | 22 | 31 | 100 | 100 | 72 | 75
COc1ccc(COc2ccc(Cc3cnc(N)nc3N)cc2OC)cc1 [GW632580X] | 94 | 75 | 99 | 95 | 100 | 93 | 88 | 86 | 85 | 88 | 92 | 100 | 87 | 84 | 90 | 76 | 91 | 100 | 74 | 95
CN1CCN(C(=O)c2ccc(NC(=O)Nc3ccc(N(C)c4ccnc(Nc5ccc(CS(C)(=O)=O)cc5)n4)cc3)cc2)CC1.Cl [GW830263A] | 19 | 38 | 96 | 69 | 51 | 34 | 1.4 | 32 | 20 | 6.1 | 30 | 0 | 21 | 20 | 9 | 30 | 44 | 77 | 28 | 78
COc1ccc2[nH]c3c4[nH]c5ccc(OC)cc5c4c4c(c3c2c1)C(=O)NC4=O [GW296115X] | 53 | 64 | 87 | 73 | 84 | 75 | 34 | 65 | 68 | 28 | 36 | 44 | 94 | 53 | 58 | 57 | 82 | 100 | 77 | 58
C/C(Nc1ccc(S(N)(=O)=O)cc1)=C1/C(=O)Nc2ccccc21 [GW335962X] | 67 | 82 | 88 | 83 | 100 | 89 | 72 | 91 | 82 | 76 | 96 | 100 | 86 | 89 | 88 | 82 | 100 | 100 | 100 | 100
